The first test addresses Torsin-1A (Homo sapiens) (UniProt O14656). Nature of the test: TOR1A wild-type binding on microarray – cell lysate, small-molecule microarray, lysate, 635/667 nm, primary screen (AID 1149). The note with it: COS7 hTOR1A-WT lysate, 635 nm fluorescence, higher = more signal.
Chain of Torsin-1A (Homo sapiens) (O14656 whole entry, looked up): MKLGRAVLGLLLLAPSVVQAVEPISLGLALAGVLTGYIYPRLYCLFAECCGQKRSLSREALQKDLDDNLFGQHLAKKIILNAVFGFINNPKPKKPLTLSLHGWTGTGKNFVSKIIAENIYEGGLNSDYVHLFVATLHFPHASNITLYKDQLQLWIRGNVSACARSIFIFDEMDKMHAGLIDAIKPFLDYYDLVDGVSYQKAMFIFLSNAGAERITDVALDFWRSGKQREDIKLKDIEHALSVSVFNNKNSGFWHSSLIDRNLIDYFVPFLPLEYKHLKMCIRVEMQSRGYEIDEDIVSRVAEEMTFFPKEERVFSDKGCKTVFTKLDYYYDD
For the molecule `COC(=O)[C@@]1(Cc2ccccc2)[C@@H]2[C@@H](CC(=O)[C@H]2CC(=O)C(=O)N(C)C)CN1C(=O)c1ccccc1`, the composite z-score is -0.115.

Turning to `O=C1O[C@H](c2ccccc2)[C@H](c2ccccc2)N2[C@H]1[C@@H](C(=O)N1CCN(c3ncccn3)CC1)[C@]1(C(=O)Nc3ccccc31)[C@H]2c1ccc(O)cc1`, the composite z-score came to 0.103.

`CCOC(=O)C1=CC[C@@H](c2ccccc2Cl)N(S(=O)(=O)c2ccc(C)cc2)[C@H]1c1cccc(OC)c1` came in with a composite z-score of 0.368.

The target is the same in the next test. Nature of the test: torsin A mutant lysate binding on microarrays – cell lysate, small-molecule microarray, COS7 lysate, 635/667 nm fluorescence, primary screen (AID 1150).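 Further: score pools 667 nm emission and signal to noise measuring lysate protein binding.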 The note with it: COS7 hTOR1A mutant lysate, 635 nm fluorescence, higher = more signal.
As for `Cc1ccccc1C(O)C1C=CC2C(=O)N(c3ccccc3)C(=O)C2N1Nc1ccccc1F` (stereo not drawn), the composite z-score stood at 1.25.

`COC(=O)[C@@]1(CCS(=O)(=O)c2ccccc2)N=C(c2ccc(OCCCO)cc2)O[C@H]1c1ccccc1N=[N+]=[N-]` yielded a composite z-score of 1.04.

As for `C=C(CCCC)C(=O)CC[C@H](OC(=O)c1cccnc1)c1ccc(CO)o1`, the composite z-score came out at 0.576. Still for that read-out and setting: the figure for `COCCOC(=O)N1C(=O)[C@@]2(c3cc(C#CC4(O)CCCCCC4)ccc31)[C@H](c1ccc(OCCO)cc1)N1[C@H](c3ccccc3)[C@H](c3ccccc3)OC(=O)[C@H]1[C@@H]2C(N)=O` is 0.861. Same read-out and setting: the figure for `CN(C)C(=O)[C@]1(Cc2ccccc2)N=C(c2ccc(OCCCO)cc2)O[C@@H]1c1ccccc1` is 0.71; for `COc1ccc(C#Cc2ccc3c(c2)[C@]2(C(=O)N3)[C@H](C(=O)Nc3nc4ccccc4s3)[C@H]3C(=O)O[C@H](c4ccccc4)[C@H](c4ccccc4)N3[C@@H]2c2ccc(OCCO)cc2)cc1` it is 0.887. Still for that read-out and setting: for `CCOC(=O)C[C@H]1[C@H](OC(=O)c2ccc(C(=O)c3ccccc3)cc2)[C@@H](NC(=O)c2ccc3ccccc3c2)c2cc(OCCCO)ccc2N1C(=O)c1ccc2ccccc2n1` the value was 0.819. In the case of `CN(C)CCCCNC(=O)[C@H]1C[C@H]2C(=O)N[C@@H](Cc3ccccc3)C(=O)N2[C@H]1c1cccc(OCCO)c1`, the composite z-score turned out to be 0.59. The same measure, in the same setting: the figure for `C=C(CC1([C@@H](NP(=O)(c2ccccc2)c2ccccc2)[C@H]2C[C@@H]2CCN(C(=O)OCC)S(=O)(=O)c2ccc(C)cc2)CC1)c1ccccc1` is 0.0999. In the case of `C=C(CCCC)/C(=C/C[C@H](OC(C)=O)c1cccc(OCCO)c1)c1cc(C(=O)OC)ccc1OC`, the composite z-score was -0.426. Same read-out and setting: the figure for `C=CCNC(=O)[C@H]1[C@@H]2C(=O)O[C@@H](c3ccccc3)[C@@H](c3ccccc3)N2[C@@H](c2ccccc2OCCO)[C@]12C(=O)N(C(=O)OCCOC)c1ccccc12` is 0.664; for `O=C1OCCC/C=C\[C@H]2OC34C=CCN(Cc5ccccc5)C(=O)[C@H]3N(CCCCCO)C(=O)[C@@H]4C12` (stereo partly drawn) it is -1.75. The same measure, in the same setting: for `CC(C)(C)OC(=O)CC[C@]1(C(=O)N2CCOCC2)N=C(c2ccc(OCCCO)cc2)O[C@H]1c1ccccc1CN=[N+]=[N-]` the value was 1.58; for `CCCC=C(CCC)[C@@H](NC(=O)c1ccco1)c1ccc(C(=O)OC)cc1`, 0.918. On the same count and under the same terms, the figure for `COC(=O)c1c(CC[C@@H](CO)NC(=O)N[C@@H](Cc2ccccc2)Cn2cc(-c3cncn3C)nn2)oc(C(C)=O)c1C(=O)OC` is 1.26; for `COC(=O)[C@@]1(Cc2ccc(OC)cc2)[C@H]2c3cc(C(=O)N(C)C)n(Cc4ccsc4Br)c3C[C@H]2CN1C(=O)c1ccccc1` it is 0.808. For the molecule `C=CCC(OC(C)=O)[C@@H]1[C@@H](N(Cc2ccc(-c3ccccc3)cc2)C(=O)c2ccc(-c3ccccc3)cc2)c2cc(OCCCO)ccc2N1C(=O)c1ccc2ccccc2n1` (stereo partly drawn), the composite z-score amounted to 0.342.

The molecule `O=C1c2ccccc2[C@](Cc2ccccc2I)(C(=O)O)[C@H](c2ccc(CO)cc2)N1Cc1ccccc1` had a composite z-score of 0.0706.

The molecule `COCC(=C=CC[C@@H](O)c1cccc(OCCO)c1)C[C@@H](O)COCc1ccccc1` came in with a composite z-score of 2.28.

Turning to `C[N+](C)(C)CCCCCCNC(=O)[C@@H]1C[C@@H]2C(=O)N[C@@H](Cc3ccccc3)C(=O)N2[C@@H]1c1ccc(O)cc1`, the composite z-score was determined as 0.984. On the same count and under the same terms, for `COCCOC(=O)N1C(=O)[C@@]2(c3ccccc31)[C@H](c1ccc(OCCO)cc1)N1[C@H](c3ccccc3)[C@H](c3ccccc3)OC(=O)[C@H]1[C@@H]2C(=O)N1CCN(c2ncccn2)CC1` the value was 0.794; for `COCCOC(=O)N1C(=O)[C@@]2(c3cc(C#CCCO)ccc31)[C@H](c1ccccc1OCCO)N1[C@H](c3ccccc3)[C@H](c3ccccc3)OC(=O)[C@H]1[C@@H]2C(=O)N1CCc2cc(OC)c(OC)cc2C1`, 1.18; for `C=CCC(OC(C)=O)[C@@H]1[C@@H](N(Cc2cc3ccccc3o2)C(=O)Cc2ccc(OC)cc2)c2cc(OCCCO)ccc2N1C(=O)Cc1ccc(OC)cc1` (stereo partly drawn), 0.34.

Molecule `CC(C)C[C@H]1NC(=O)[C@@]23C(=O)N[C@@H](Cc4ccccc4)C2[C@H](C)[C@@]2(C)O[C@H]2C3/C=C/C/C=C\CNC(=O)[C@@H]2CCCN2C1=O` (stereo partly drawn) registered a composite z-score of -0.0683. Same read-out and setting: the figure for `COCCOC(=O)N1C(=O)[C@@]2(c3cc(C#CCC(C(=O)OC)C(=O)OC)ccc31)[C@H](c1ccc(OCCO)cc1)N1[C@H](c3ccccc3)[C@H](c3ccccc3)OC(=O)[C@H]1[C@@H]2C(=O)N1CCCCCCC1` is 1.98; for `COCC(=C=CC[C@@H](O)c1ccc(OCCO)cc1)C[C@@H](O)COCc1ccccc1` it is 1.43; for `COC(=O)[C@@H]1N=C(c2ccc(OCCCO)cc2)O[C@@H]1c1ccccc1CN=[N+]=[N-]` it is -0.938. Still for that read-out and setting: the figure for `C=C(COC)C(=O)CC[C@@H](OC(C)=O)c1ccc(OCCO)cc1` is -0.241. Still for that read-out and setting: for `O=C(NCCO)C1=C[C@H](Oc2ccccc2I)[C@@H](O)[C@H](NCc2ccc(F)cc2)C1` the value was 1; for `O=C1O[C@@H](c2ccccc2)[C@@H](c2ccccc2)N2[C@@H](c3ccc(OCCO)cc3)[C@]3(C(=O)Nc4ccc(C#CCCO)cc43)[C@@H](C(=O)Nc3nc4ccccc4s3)[C@H]12`, 0.79. `NCCCC[C@@H]1NC(=O)[C@H]2C[C@@H](C(=O)O)[C@@H](c3cccc(OCCO)c3)N2C1=O` yielded a composite z-score of 1.7.

For the molecule `COCCOC(=O)N1C(=O)[C@@]2(c3cc(C#CCCO)ccc31)[C@H](C(=O)N1CCc3cc(OC)c(OC)cc3C1)[C@H]1C(=O)O[C@H](c3ccccc3)[C@H](c3ccccc3)N1[C@@H]2c1ccccc1OCCO`, the composite z-score turned out to be 0.904.

As to `COC(=O)[C@@]1(Cc2ccccc2)[C@@H]2[C@@H](CC(=O)[C@H]2CC(=O)C(=O)N(C)C)CN1C(=O)c1ccccc1`, the composite z-score worked out at 0.417. On the same count and under the same terms, for `O=C1O[C@H](c2ccccc2)[C@H](c2ccccc2)N2[C@H]1[C@@H](C(=O)N1CCN(c3ncccn3)CC1)[C@]1(C(=O)Nc3ccccc31)[C@H]2c1ccc(O)cc1` the value was 0.799; for `CCOC(=O)C1=CC[C@@H](c2ccccc2Cl)N(S(=O)(=O)c2ccc(C)cc2)[C@H]1c1cccc(OC)c1`, 0.0635.

Values taken from PubChem BioAssay.
